Screening data (PubChem BioAssay)
TDP1 cell CPT – growth inhibition of DT40 Tdp1-/-;hTDP1 cells with camptothecin (screen for TDP1 inhibitors) | chicken DT40 Tdp1-/-;hTDP1 cells + 20 nM CPT, ATP luminescence, 48 h | 12% of 420,000 active | Potency, µM (series often up to 46.2 µM), for the others: top-dose activity change, negative = growth inhibition, usual class: inhibitors; note: potency is the fitted concentration of half-maximal effect; nearly all actives have a fitted effect of over 55% in size
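Chicken DT40 Tdp1-/- cells stably complemented with human TDP1 were seeded at 400 cells/well in medium containing 20 nM camptothecin, exposed to pin-transferred compounds, and grown at 37 °C for at least 48 hr. Viability was read as ATP luminescence.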
TDP1 inh – TDP1 (human) enzyme inhibition; Q9NUW8; recombinant TDP1, AlphaScreen DNA substrate cleavage; Potency, µM (series often up to 130 µM), without a hit: at the top dose activity change, negative = inhibition, actives largely listed as inhibitors; 0.28% of 350,000 active; note: potency is the fitted concentration of half-maximal effect; nearly all actives have a fitted effect of over 40% in size
Target sequence (Q9NUW8 whole entry, looked up): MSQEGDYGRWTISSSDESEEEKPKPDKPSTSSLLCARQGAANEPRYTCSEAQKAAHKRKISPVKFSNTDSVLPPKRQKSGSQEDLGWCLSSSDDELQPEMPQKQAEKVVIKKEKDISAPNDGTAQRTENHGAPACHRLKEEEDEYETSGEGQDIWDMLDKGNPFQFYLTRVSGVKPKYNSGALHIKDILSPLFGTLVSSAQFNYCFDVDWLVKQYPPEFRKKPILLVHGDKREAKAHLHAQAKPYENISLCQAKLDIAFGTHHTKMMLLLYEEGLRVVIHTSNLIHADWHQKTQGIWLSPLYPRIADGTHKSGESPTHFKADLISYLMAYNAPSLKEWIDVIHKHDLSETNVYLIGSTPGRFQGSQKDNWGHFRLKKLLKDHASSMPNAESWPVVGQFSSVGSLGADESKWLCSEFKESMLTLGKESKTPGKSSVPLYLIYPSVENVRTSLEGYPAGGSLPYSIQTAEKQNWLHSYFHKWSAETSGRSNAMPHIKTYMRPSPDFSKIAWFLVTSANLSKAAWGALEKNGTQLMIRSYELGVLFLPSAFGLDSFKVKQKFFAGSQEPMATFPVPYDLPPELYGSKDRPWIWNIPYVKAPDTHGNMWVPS
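Signal: AlphaScreen proximity between streptavidin donor and anti-FITC acceptor beads on intact substrate. Reaction: Tdp1 1 nM, substrate 15 nM final, 5 min RT after 15 min compound preincubation.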
IL-1B inflam inh – inhibitors of inflammasome signaling (IL-1 beta secretion). THP-1 LPS/ATP IL-1B secretion, AlphaLISA, 16 h; stronger effect = lower value. activity change, % at 57.5 µM. 4.7% of 360,000 active. AID 743279; in the data active = activity change below about -50%; inconclusive = mostly about -30% to -49%
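THP-1 cells pretreated 1 hr with compounds (up to 57.5 uM final), then stimulated with LPS (250 ng/mL final) plus ATP (1.25 mM final); secreted IL-1B measured by AlphaLISA after 16 hr, decreased signal indicating inhibition.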
Six1-Eya2 inh – Six1/Eya2 interaction inhibition | AlphaScreen GST-Six1/His-Eya2 binding, biochemical; stronger effect = lower value | Q15475+O00167 | activity change, % (concentration not given with the values) | 0.56% of 360,000 active; in the data active = activity change below about -65%; inconclusive = mostly about -30% to -63%
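AlphaScreen with GST-Six1 and His-Eya2 (5X mix: 250 nM and 500 nM), glutathione donor and nickel acceptor beads; buffer 50 mM Tris pH 8.0, 300 mM NaCl, 1 mM TCEP; 1 h at 37 C in the dark.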
CtBP-E1A blk – CtBP/E1A binding inhibition; AlphaScreen GST-E1A/His-CtBP binding, 1536-well; stronger effect = lower value; activity change, % (no concentration beside the values); 0.49% of 340,000 active; in the data active = activity change below about -65%; inconclusive = mostly about -30% to -63%
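AlphaScreen with 125 nM GST-E1A and 125 nM His-CtBP (5X stocks) in Tris pH 8.0, 300 mM NaCl, BSA, Tween 20, TCEP. Compounds preincubated 2 h at 37 deg C, then glutathione donor/nickel acceptor beads added for 1 h at 37 deg C in dark.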
TDP1 cell noCPT – qHTS for Inhibitors of human tyrosyl-DNA phosphodiesterase 1 (TDP1): qHTS in cells in absence of CPT. DT40 Tdp1-/- hTDP1 cells, no CPT, ATP luminescence, 48 h. Potency, µM (series often up to 46.2 µM), without a hit: top-dose activity change, negative = growth inhibition, hits mostly inhibitors. 15% of 420,000 active; note: potency is the fitted concentration of half-maximal effect; nearly all actives have a fitted effect of over 55% in size
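Chicken DT40 Tdp1-/- cells stably complemented with human TDP1 were seeded at 400 cells/well with DMSO in place of 20 nM camptothecin. After compound pinning, cells grew at least 48 hr at 37 °C; viability read by CellTiter-Glo luminescence.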
The depositor's hits bear a star; i = inactive; u = inconclusive; x = no result shown; [ ] = remark or other dose. Hits are enriched below; roughly 18% of the tested compounds scored in any of these assays. Unless noted, calls come from the whole dose curve; as a rule, active = well fitted curve in the direction sought with a large enough effect; inconclusive = small, poorly fitted or top-dose-only effect, or another doubt; inactive = no such curve, though single readings can be large; an effect the other way counts as inactive or inconclusive. % is set by controls: 0 for no effect and ±100 for the full control effect.

SMILES	TDP1 cell CPT	TDP1 inh	IL-1B inflam inh	Six1-Eya2 inh	CtBP-E1A blk	TDP1 cell noCPT
CCN(C(=O)COc1cc(=O)n(CC)c2ccccc12)c1cc(Cl)ccc1OC	u	-3%	16	-9	0	21µM*
O=C(CSc1nnc(-c2ccco2)c(-c2ccco2)n1)Nc1ccccc1	u	x	-58*	u	u	u
CCOc1ccc(CCNC(c2nnc(-c3ccccc3)o2)c2ccccc2Cl)cc1OCC (centres undefined)	15µM*	0%	x	x	x	15µM*
Cc1ccc(NC(=O)CN2CCN(c3ccccn3)CC2)cc1S(=O)(=O)N(C)C	u	1%	5	0	1	-16%
O=C(Nc1ccc2oc(-c3ccc4ccccc4c3)nc2c1)c1cccc(Cl)c1Cl	8.2µM*	-1%[12.3 µM]	x	x	x	5.2µM*
O=C(Nc1ccc(Cn2cccn2)cc1)c1ccc(COc2cccc(Br)c2)cc1	-24%	-3%	u	4	-1	u
O=C(NNC(=O)c1ccccc1O)c1ccc(Cl)c(S(=O)(=O)N2CCc3ccccc32)c1	21µM*	2%[0.505 µM]	97	u	-21	21µM*
CCN1CCN(c2cc(C(C)C)nc3c(-c4ccccc4)c(C)nn23)CC1	12µM*	x	x	10	14	21µM*
CN(CC(=O)Nc1ccc(F)cc1)C(=O)COC(=O)COc1ccc(C#N)cc1	-10%	x	8	6	0	15%
COC(=O)[C@]1(Cc2ccccc2)N[C@H](c2ccc(-c3ccc(OC)cc3)cc2)[C@@H]2C(=O)N(C)C(=O)[C@@H]21	-4%	x	9	1	5	1%
O=C1CC(c2ccccc2)CC2=C1C(c1ccccn1)Nc1ccccc1N2 (centres undefined)	1%	0%	9	1	2	3%
CSc1ccc(C2c3c(-c4ccccc4O)n[nH]c3C(=O)N2Cc2ccncc2)cc1 (centres undefined)	23µM*	12%	x	x	x	18µM*
CCN(Cc1cc2ccc(C)cc2[nH]c1=O)C(=O)c1ccncc1	x	0%	x	x	x	x
COc1cc(Cl)c(NS(=O)(=O)c2ccc(-c3coc(C)n3)cc2)c(OC)c1	3.7µM*	-1%	x	x	x	4.1µM*
Oc1c(C(c2ccc(Cl)cc2)N2CCCC2)sc2nc(-c3ccco3)nn12 (centres undefined)	-13%	8%	x	x	x	-16%
O=S(=O)(c1ccc(-c2csc(Nc3ccc(F)cc3)n2)cc1)N1CCCC1	12µM*	6%	1	2	-6	12µM*
CCCC(=O)N(c1ccc2oc(C)c(C(C)=O)c2c1)S(=O)(=O)c1ccc(C)c([N+](=O)[O-])c1	18µM*	5%	9	-5	3	16µM*
COc1cc(C2c3cc4c(cc3OC(NNC(N)=O)C2C)OCO4)cc(OC)c1OC (centres undefined)	1.3µM*	x	-66*	0	-24	1.3µM*
O=C(CO/N=C/c1ccccc1)N1c2ccccc2Oc2ccccc21	u	-3%[56.1 µM]	20	3	3	u
Cc1cc(C)c(OCC(=O)Nc2cccc(O)c2)cc1C	-28%	2%	-16	2	-2	-28%
CCOC(=O)C1(Cc2ccc(OC)cc2)CCN(C(=O)C2CC(=O)N(C3CC3)C2)CC1 (centres undefined)	-5%	x	15	3	1	-16%
CCOC(=O)c1cccc(NS(=O)(=O)c2c(C)[nH]c(C)c2C(=O)N2CCCC2)c1	-17%	1%	-2	-11	-1	-16%
O=C(C1=C(O)C(=O)N(CCN2CCOCC2)C1c1ccco1)c1cc2ccccc2o1 (centres undefined)	-8%	5%	0	9	8	23%
ClCc1csc(-c2ccc(Cl)cc2)n1	13µM*	-5%	u	2	-3	15µM*
COc1ccc(CNC(=O)C2CCCN(S(=O)(=O)c3ccc4c(c3)CCCN4C(C)=O)C2)cc1 (centres undefined)	15µM*	3%	4	0	-8	10µM*
SMILES	TDP1 cell CPT	TDP1 inh	IL-1B inflam inh	Six1-Eya2 inh	CtBP-E1A blk	TDP1 cell noCPT
COc1cccc(CNC(=O)C2CCN(c3nc4ccc(Cl)cc4[nH]3)CC2)c1	21µM*	5%	x	x	x	u
O=c1cc(-c2cccnc2)oc2c1ccc1ccccc12	u	x	x	-9	-15	23µM*
COc1ccc(-c2cc(C(=O)Nc3c(C)n(C)n(-c4ccccc4)c3=O)c3ccccc3n2)cc1OC	u	-9%	3	2	1	15µM*
COc1ccc(OCC(=O)NCCc2c[nH]c3ccccc23)cc1	-21%	-3%	-1	-7	-2	u
COc1ccc(NC(=O)COC(=O)c2ccc(OCc3ccc(Cl)cc3Cl)c(OC)c2)c(OC)c1	u	-3%	6	1	2	u
C=CCN(c1ccccc1)S(=O)(=O)c1cccc(C(=O)N2CC(C)CC(C)C2)c1 (centres undefined)	9.2µM*	0%	i	1	5	3.7µM*
Cc1ccccc1S(=O)(=O)Cc1ccc(C(=O)NC2CCCCC2)o1	21µM*	5%	u	5	7	u
CC(OC(=O)Cc1ccc(Br)cc1)C(=O)NC1CCCCC1C (centres undefined)	u	1%	4	-16	28	u
O=C(Cn1ccc2cc(S(=O)(=O)N3CCCC3)ccc21)NCc1ccccc1Cl	-3%	8%	x	x	x	-20%
CCN(C(=O)CN1C(=O)/C(=C/c2ccccc2)SC1=S)C1CCS(=O)(=O)C1 (centres undefined)	23µM*	5%	-10	0	1	u
COC(=O)[C@]1(CC(C)C)N[C@H](c2ccc(-c3ccc(F)cc3)cc2)[C@@H]2C(=O)N(C)C(=O)[C@@H]21	18µM*	-3%	-23	-4	3	u
Cc1c(C(=O)N(Cc2ccc(N(C)C)cc2)CC2CCCO2)oc2ccc(Cl)cc12 (centres undefined)	16µM*	12%	x	x	x	21µM*
CCOC(=O)N1CCN(c2c(NCCc3ccccc3)c(=O)c2=O)CC1	2%	2%	56	8	0	4%
CC1CC(C)CN(C(=O)C2CCN(S(=O)(=O)c3ccc4c(c3)CC(C)N4C(=O)C3CC3)CC2)C1 (centres undefined)	16µM*	2%	u	-2	-3	u
COc1ccc(S(=O)(=O)N2Cc3ccccc3CC2C(=O)O)cc1 (centres undefined)	-4%	28µM*	-3	-9	-10	2%
CCc1ccccc1N1CC23C=CC(O2)C(C(=O)O)C3C1=O (centres undefined)	18µM*	4%	-9	32	0	-22%
CCOC(=O)Cn1c(S(=O)(=O)Cc2ccc(Cl)cc2)nc(-c2ccccc2)c1-c1ccccc1	18µM*	3%	-4	-3	-5	16µM*
O=C(Oc1cccc(Nc2ncnc3ccccc23)c1)c1cccnc1	u	-3%	36	-20	-8	-10%
CC(=O)NCCc1nc2cc(NC(=O)Nc3ccccc3)ccc2n1C	11%	x	15	21	3	20%
